Source: PubChem BioAssay
Hits are enriched below; roughly 20% of the tested compounds scored in any of these assays.
Pf growth 48h = inhibits P. falciparum growth in the first generation, 48 h; P. falciparum luciferase growth in erythrocytes, 48 h; Potency, µM (top dose mostly 28.7 µM), most hits filed as inhibitors; 5.9% of 310,000 active; AID 504832
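A one-generation exposure of luciferase-tagged malaria parasites in RPMI 1640/Albumax erythrocyte culture, 37 C and 5% CO2. Inhibition is inferred from decreased luminescence after adding detection reagent.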
HCMV inh = inhibitors of human cytomegalovirus | HFF cells, HCMV-luciferase reporter, 72 h; hits give low values | activity change, negative = inhibition, % at 57.5 µM | 4.5% of 410,000 active | AID 1259415; in the data active = activity change below about -60%; inconclusive = no clear call, values can overlap the other calls; inactive = above about -39%
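After 16 h attachment at 37C, HFF cells received test compound and HCMV-luciferase (1 PFU/cell); reporter luminescence read 72 h later, data normalized against buffer-only and known inhibitor Salinomycin.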
Shiga toxin inh = blocks Shiga toxin action in Vero cells; Vero cells, Shiga toxin protein synthesis inhibition reporter; inhibition, % at 38.7 µM; 9.2% of 290,000 active; in the data active = inhibition mostly above about 28%, no sharp cut-off; inactive = mostly below about 43%
Pf growth 96h = P. falciparum growth inhibition at 96 hours. P. falciparum luciferase reporter growth, 96 h. Potency, µM (series often up to 28.7 µM), most hits filed as inhibitors. 6.9% of 320,000 active. AID 504834
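Cell-based qHTS: luciferase-tagged P. falciparum in erythrocytes (2% hematocrit, 0.05% parasitemia final) incubated with compounds for 96 hours, 37 C, 5% CO2; luciferase detection reagent then added and luminescence measured.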
CHX counter = counter-screen hit for Shiga toxin inhibitors, cycloheximide | cell reporter, cycloheximide protein synthesis inhibition counterscreen | max response, % | 12% of 300,000 active; in the data active = max response mostly above about 13%, no sharp cut-off; inactive = mostly below about 14%; also: read at 38.3 µM for the half of the compounds with a filed dose
Numbers stand for hits; i = inactive; ? = inconclusive; nt = no result given; [ ] = dose if it differs, or a comment. Unless noted, calls follow the shape of the dose curve; as a rule, active = well fitted inhibition curve with a large enough effect; inconclusive = small, poorly fitted or top-dose-only effect, or another doubt; inactive = no such curve, though single readings can be large or run the other way.

SMILES	Pf growth 48h	HCMV inh	Shiga toxin inh	Pf growth 96h	CHX counter
CCOc1ccc(-c2nnn(CC(=O)NCc3ccco3)n2)cc1OCC	i	i	i	i	i
CCOc1ccccc1N1Cc2cc(C)c(C)cc2C1	13.1µM	i	i	?	i
O=C(NCc1n[nH]c(=S)n1-c1cccc(C(F)(F)F)c1)c1ccco1	i	i	i	?	i
CCN(c1ccccc1)S(=O)(=O)c1ccc(C(=O)Nc2nnc(COC)o2)cc1	?	i	i	?	i
COc1cccc2sc(NNC(=O)COc3ccccc3)nc12	i	i	i	i[1.15 µM]	i
CC(C)OP(=O)(OC(C)C)C(Nc1ccccc1)c1cccc2c1OCO2 (configuration not stated)	?	i	i	?	22.9
COc1ccc(-c2csc(/C(C#N)=C\c3ccc(OC)c([N+](=O)[O-])c3)n2)cc1	i	?	i	i	i
COc1cc(C2N(c3ccccc3)CCN2c2ccccc2)cc(OC)c1OC	i	i	i	i	13.3
c1ccc(-c2noc(COc3ccc4c(c3)OCO4)n2)cc1	i	i	54.6	i[5.75 µM]	25.7
NS(=O)(=O)c1ccc(CCNC(=O)CSc2ccc(Cl)cc2Cl)cc1	i	?	i	?	i
COC(=O)C1=C(CN2CCc3ccccc32)NC(=O)NC1c1cc(C)ccc1C (configuration not stated)	10.4µM	i	i	nt	i
O=C(CN1C(=O)CSc2ccc(S(=O)(=O)N3CCCC3)cc21)Nc1cccc(Cl)c1	nt	i	nt	nt	nt
CN(C)S(=O)(=O)c1ccc(C(=O)Nc2ccccc2C(=O)O)cc1	i	i	i	13µM	i
Cc1ccccc1CSc1nc2cccnc2n1Cc1ccc(C(=O)NCCc2cccs2)cc1	nt	i	nt	nt	nt
CCCCCCCCNS(=O)(=O)CCNCc1ccccc1OC	nt	i	nt	nt	nt
O=c1c2oc3ccccc3c2[nH]c(=S)n1-c1ccc(F)cc1	i	i	i	8.3µM	i
N#Cc1c(/N=C/C2C(=O)NC(=S)NC2=O)sc2c1CCCC2	i	i	i	i	i
O=S(Cc1ccc(Br)cc1)Cc1nnc(SCc2ccc(Cl)cc2)n1-c1ccccc1 (configuration not stated)	?	-66	i	?	i
CCN(CC)C(=O)CC(c1cc(OC)c(OC)c(OC)c1)c1c(OC)cc(OC)c2c(-c3ccccc3)cc(=O)oc12 (configuration not stated)	4.65µM	?	i	4.15µM	i
CCOc1ccc(CNC(=O)CCn2c(=O)oc3ccccc32)cc1OC	?	i	i	9.3µM	i
c1ccc(-c2ccc(-c3ccccn3)nn2)nc1	i	i	i	i	i
CCC(C)C(NC(=O)OC(C)(C)C)C(=O)NC1COC2CC(n3cc(F)c(=O)[nH]c3=O)OC12 (configuration not stated)	nt	nt	i	nt	i
COc1cccc(/C(O)=C2/C(=O)C(=O)N(CCN3CCOCC3)C2c2cccs2)c1 (configuration not stated)	i	i	i	nt	23
CCOCCCNC(=O)c1cc2c(-c3ccc(OC)c(OC)c3)nn(C)c2s1	nt	i	nt	nt	nt
CCN(C(=O)/C=C/c1ccc2c(c1)OCO2)c1ccccc1	i	-71	43	i	21
SMILES	Pf growth 48h	HCMV inh	Shiga toxin inh	Pf growth 96h	CHX counter
N#Cc1cccc(NC(=O)COC(=O)c2ccc[n+]([O-])c2)c1	nt	i	nt	nt	nt
CCc1nc2nc(C)cc(C)n2c1Nc1ccc(OC)cc1	nt	i	nt	nt	nt
O=C(N/N=C/c1ccc([N+](=O)[O-])o1)c1cc(-c2cccc(Br)c2)nc2ccccc12	?	-69.6	i	0.828µM	i
O=C(COc1ccc(Cl)cc1Cl)N(C1CCCCC1)C1CCS(=O)(=O)C1 (configuration not stated)	?	i	nt	10.4µM	nt
CC(=O)c1c(C)[nH]c(C(=O)CSc2nnc(N)s2)c1C	i	i	i	i	i
Cc1ccc(NC(=O)CCn2c(=O)oc3ccccc32)c(C)c1	i	i	i	i	i
O=C(OCCN1CCN(C2=NS(=O)(=O)c3ccccc32)CC1)c1cccc(Br)c1	i	i	i	i	i
COCCNC(=O)CCn1c(=O)oc2ccccc21	i	i	i	i	i
Cc1cccc(OCCCC(=O)NNC(=O)c2ccccn2)c1	2.33µM	i	nt	1.65µM	nt
N/C(=N\OC(=O)Cc1cccc2ccccc12)c1ccccn1	nt	i	161.2	i	49.3
CCNC(=O)O/N=C(\C)c1sc(-c2ccccc2)nc1C	i	i	61	?	39
CCn1c(SCc2nc3ccccc3[nH]2)nnc1-c1ccc(OC)cc1	i	-73	i	i	i
O=C(Nc1ccc(Cl)cc1)N(C1=NCCC1)c1ccc(OC(F)F)cc1	i	i	75	i	41
CCOC(=O)c1c(NC(=O)Cc2coc3cc(C)ccc23)sc2c1CCCC2	nt	i	nt	nt	nt
COc1cccc(CNC(=O)C2CCN(S(=O)(=O)c3c(C)noc3/C=C/c3cccs3)CC2)c1	nt	i	nt	nt	nt
c1ccc(NCc2nc(-c3ccccc3)no2)cc1	i	i	155.2	nt	55.7
Cc1cc(C)n(-c2nc3ccccc3nc2Nc2cc(C(=O)O)ccc2C)n1	nt	i	nt	nt	nt
CCCCN(C)CCNC(=O)c1cc2c(-c3ccccc3F)nn(C)c2s1	?	i	i	i	i
CN(c1ccccc1)S(=O)(=O)c1ccc(C(=O)Nc2nnc(C3CC3)o2)cc1	12µM	i	i	5.2µM	i
COc1ccc(N/C=C/C(=O)c2sc(-c3ccccc3)nc2C)cc1	i	-61	i	i	i
Cc1cc(C)cc(NC(=O)N2CCN(C/C=C/c3ccccc3)CC2)c1	i	i	i	2.94µM	i
CCN1C/C(=C/c2ccc(N3CCOCC3)cc2)C(=O)/C(=C/c2ccc(N3CCOCC3)cc2)C1	7.38µM	-102.1	35.6	4.15µM	25.6
CCC1CCCCN1S(=O)(=O)c1ccc(C(=O)Nc2nnc(-c3ccccc3Cl)o2)cc1 (configuration not stated)	?	nt	i	?	i
COC(=O)[C@]1(S(=O)(=O)c2ccccc2)CC(=O)N(Cc2ccccc2)[C@@H]1c1ccccc1	nt	i	nt	nt	nt
COc1ccc(OC)c(CCNC(=O)c2cc3c(-c4ccccc4F)nn(C)c3s2)c1	nt	-89.9	nt	nt	nt
SMILES	Pf growth 48h	HCMV inh	Shiga toxin inh	Pf growth 96h	CHX counter
COCCN(CCOC)S(=O)(=O)c1ccc(NC(=O)c2cnccn2)cc1	8.3µM	i	i	i	i
O=C(Cc1ccc(F)cc1)Nc1nccs1	?	i	i	?	i
COc1ccccc1N1CC(C(=O)Nc2nnc(SC)s2)CC1=O (configuration not stated)	?	i	i	i	i
Cn1c(CNc2ccccc2)nc2ccccc21	i	i	67	i	37
CCN(c1ccccc1)S(=O)(=O)c1ccc(C(=O)Nc2nnc(CSC)o2)cc1	?	-95	i	?	i
COc1ccc(/C(N)=N/OC(=O)Cc2ccccc2OC)cc1	i	i	36.4	i	38.7
COc1ccccc1CC(=O)Nc1ccc(-c2noc(COc3cccc(C)c3C)n2)cc1	nt	i	i	15µM	i
CN(C)c1cccc(C(=O)OCC(=O)N(C)c2ccccc2)c1	i	?	i	i	i
CC(C)CC(=O)Nc1ccc(-c2nnn(CC(=O)NCc3ccco3)n2)cc1	i	i	86	i	29
Cc1ccc(NCc2nnc(SCC(=O)NCCc3ccccc3)n2C)cc1	nt	i	i	i	i
Cc1nc(-c2cccs2)sc1C(=O)NN	i	i	i	i	i
COc1cccc(CNC(=O)Cn2ccc3cc(S(=O)(=O)N4CCCCCC4)ccc32)c1OC	?	?	i	?	i
CC(=O)N1CC[C@@H]2CC(=O)C[C@@H](C)[C@@H]21	nt	nt	i	nt	i
